Compound activity as filed in PubChem BioAssay.
MITF primary: MITF inhibitors, primary screen, biochemical, AlphaScreen, human | inhibition, % at 2.6 µM | AlphaScreen MITF homodimerization, bead proximity signal | AID 1259374, 2018 | 650,000 compounds, 0.91% hits; in the data active means inhibition above about 50%;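 further: 0% = vehicle wells with protein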
TEAD-YAP inh: TEAD-YAP interaction inhibition, primary screen, TEAD-YAP interaction inhibitor project, luminescence, HEK-TIYL cells. 640,000 compounds, 1.4% hits. inhibition, % at 9.12 µM. TEAD-Gal4/YAP UAS-luciferase luminescence. AID 1259422, 2018; in the data active means inhibition above about 32%;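 further: 0% = median of test compound wells and 100% = reference inhibitor wells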
FBW7 activator: FBW7 E3 ligase activators, primary screen, biochemical, AlphaScreen, human; 650,000 compounds, 0.13% hits; normalized activity (activation), % at 26.1 µM; F-box/WD repeat-containing protein 7 (Homo sapiens), Q969H0; AlphaScreen FBW7–phospho-cyclin E peptide binding, activator screen; in the data active means normalized activity above about 1.9%;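 further: purified mutant Fbw7 with reduced substrate affinity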
GPR151 ag: activators of human GPR151, primary screen, cell-based, PathHunter beta-arrestin, luminescence | G-protein coupled receptor 151 (Homo sapiens), Q8TDV0 | PathHunter beta-arrestin GPR151 cells | activation, % at 11.2 µM | 650,000 compounds, 1% hits | AID 1508602, 2020; in the data active means activation above about 4.9%;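 further: 0% = median of compound wells and 100% = cells with positive control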
GPR151 conf act: GPR151 activators, triplicate retest, confirmation, cell-based, PathHunter beta-arrestin, luminescence | shares compounds with GPR151 ag | GPR151 PathHunter beta-arrestin cells, 90 min; % of EA-reagent control over plate median | activation, % at 11.2 µM | 6,700 tested, under 10 active;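 active means mean percent activation across replicates above the confirmation screen cutoff of 4.91%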
GPR119 ag: GPR119 activators in beta-arrestin cells, counter-screen for GPR151 activator project, cell-based, PathHunter beta-arrestin, luminescence, triplicate. 90 min; 0 = compound-well median, 100 = enzyme-acceptor control. shares compounds with GPR151 ag. 6,700 compounds, 0.3% hits. activation, % at 11.2 µM;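 active means mean percent activation in the counterscreen above 29.09%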;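 further: counterscreen on off-target GPR119 to flag nonselective hits from the GPR151 activator screen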
Target sequence (Q8TDV5 whole entry, looked up): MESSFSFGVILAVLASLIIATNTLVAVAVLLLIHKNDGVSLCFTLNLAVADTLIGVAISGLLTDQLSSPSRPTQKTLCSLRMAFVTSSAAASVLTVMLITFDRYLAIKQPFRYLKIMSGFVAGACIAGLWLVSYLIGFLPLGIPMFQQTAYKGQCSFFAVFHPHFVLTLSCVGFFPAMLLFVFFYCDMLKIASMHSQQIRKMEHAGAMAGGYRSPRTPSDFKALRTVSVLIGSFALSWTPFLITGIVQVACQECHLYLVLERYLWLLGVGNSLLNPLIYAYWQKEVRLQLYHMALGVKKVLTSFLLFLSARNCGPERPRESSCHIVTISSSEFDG
* = called active by the depositor; x = no result given. Hits are enriched below; roughly 3.5% of the tested compounds scored in any of these assays.

SMILES	MITF primary	TEAD-YAP inh	FBW7 activator	GPR151 ag	GPR151 conf act	GPR119 ag
COc1cc(C(=O)Nc2cc(=O)n(C)c(=O)n2C)cc(OC)c1OC	-5	-2	0	5.7*	0	0
CCN(CC)CCNc1nc2c(c(=O)[nH]c(=O)n2C)n1CCOc1ccccc1	4	2	0	0	x	x
NS(=O)(=O)c1ccc(NC(=O)COc2ncnc3scc(-c4ccccc4)c23)cc1	-12	-4	0	5.5*	-1	2
CN(CC(=O)NC1CCCCCC1)S(=O)(=O)c1ccccc1	7	-14	0	8.6*	0	2
CCN1CCN(c2nc(NCc3ccccc3)c3ccccc3n2)CC1	-15	-14	0	0	x	x
CC(=O)Nc1ccc2c(c1[N+](=O)[O-])C(=O)c1ccccc1C2=O	6	-9	0	2	x	x
COCCNC(=O)CN(C(=O)CCC(=O)Nc1nccs1)c1ccc2c(c1)OCO2	-4	1	0	7.3*	1	11
COc1ccc(C2=CC(c3cc(OC)c(OC)c(OC)c3)n3nnnc3N2)cc1 (stereo not given)	16	61*	0	7.3*	0	-10
CCn1c(SCC(=O)Nc2ccc(OC)cc2)nnc1-c1cccs1	5	10	0	1	x	x
Cc1ccc(C)c(/C=N/Nc2nc(C)cc(=O)[nH]2)c1	6	-4	0	0	x	x
CC(C)[C@H]1NC(=O)[C@H]2CN(C(=O)c3ccccc3)CCN2C1=O	4	-12	0	1	x	x
FC(F)(F)c1ccc(Cn2cnc3c(Nc4ccc(N5CCOCC5)cc4)nc(-c4ccc(N5CCOCC5)nc4)nc32)cc1	18	5	0	-2	x	x
CC1(C)C(=O)OC(c2ccccc2)C2(CCCC2)C1=O (stereo not given)	-3	-1	0	6.0*	1	5
CCc1nc2nc(C)cc(Nc3ccc(OC)cc3)n2n1	1	9	0	1	x	x
COc1ccc(Nc2ncnc3c2c(-c2ccccc2)cn3-c2ccc(Cl)cc2)cc1OC	-11	1	0	-1	x	x
CCc1cccc(C)c1NC1=NS(=O)(=O)c2ccccc21	-3	-11	0	-1	x	x
O=C(c1cnsn1)N1CCOc2ccc(C(O)CCc3ccccc3)cc2C1 (stereo not given)	-3	-9	0	5.3*	0	1
Cc1ccc(N(CC(=O)Nc2ccccc2F)S(C)(=O)=O)cc1Cl	6	13	0	15*	0	-11
COc1ccccc1-c1ocnc1C(=O)Nc1ccccc1C(=O)N1CCCC1	7	7	0	0	x	x
N#Cc1c(-c2ccncc2)cc(-c2ccc(Cl)cc2)nc1N	-11	-7	0	5.4*	0	-2
O=C(O)C1C(C(=O)Nc2ccccc2)C2C=CC1C21CC1 (stereo not given)	6	3	0	7.5*	1	16
CC(C)N(Cc1nc(-c2ccccc2)no1)C(=O)CCCN1C(=O)c2ccccc2C1=O	14	9	0	11*	0	-4
CCc1noc(C)c1C(=O)OCC(=O)Nc1cc(C)on1	16	5	0	5.3*	2	2
COc1ccc(C2CC(=O)C3=C(C2)OC(N)=C(C#N)C3c2ccccc2F)cc1 (stereo not given)	18	7	1	1	x	x
O=C(NCc1cccnc1)c1ccc2nc(Nc3ncccn3)sc2c1	-15	-32	0	1	x	x
SMILES	MITF primary	TEAD-YAP inh	FBW7 activator	GPR151 ag	GPR151 conf act	GPR119 ag
COc1cccc(C2(NC(=O)CCn3nccc3C)CCCC2)c1	1	-8	0	2	x	x
COc1cc(S(=O)(=O)NCc2cccnc2)ccc1Cl	1	8	0	-1	x	x
O=C(NCc1ccccc1)c1cc2cc([N+](=O)[O-])ccc2oc1=O	0	-2	0	13*	0	4
Cc1ccc(N(CC(=O)Nc2cc(Cl)ccc2C)S(C)(=O)=O)c(C)c1	-15	7	0	6.9*	0	6
CCN1/C(=C2/N=C(c3ccccc3)OC2=O)C=Cc2ccccc21	9	10	0	1	x	x
CC1Cc2nc(SCC(=O)NCc3ccccc3)n(C)c(=O)c2S1 (stereo not given)	11	-3	1	6.4*	1	5
COc1ccc(CNC(=O)N2CCN(c3nc4ccccc4[nH]3)CC2)cc1OC	10	8	0	0	x	x
CCOc1ccc(-c2nc(-c3ccncc3)no2)cc1OCC	9	-3	0	4.9*	0	0
CC(C)C[C@@H]1NC(=O)[C@@H]2C[C@H](NC(=O)Nc3cccc(C(F)(F)F)c3)CN2C1=O	-24	-12	0	12*	-1	1
COc1cccc(NC(=O)CN(C)CC(=O)Nc2ccccc2-c2ccccc2)c1	46	-8	0	5.7*	-1	-10
O/N=C/c1cn(-c2ccccc2)nc1-c1ccc(F)cc1	19	-5	1	6.0*	-1	-15
Cc1ccc2nc(-c3ccccn3)cc(C(=O)Nc3ccc([N+](=O)[O-])cn3)c2c1	-2	3	0	15*	0	3
O=C(NCc1cccc(C(F)(F)F)c1)c1cccc(Nc2nccc3ccccc23)n1	2	2	0	5.5*	0	6
N#C/C(=C/c1cn(CC(=O)O)c2ccccc12)C(=O)Nc1ccc(Cl)cc1	3	11	0	8.5*	-1	-5
CCc1nnc(NS(=O)(=O)c2ccc(NC(=O)c3ccccc3)cc2)s1	2	9	0	2	x	x
CCc1cc2c(=O)c(-c3ccc4c(c3)OCCO4)coc2cc1OC(C)C(=O)OC (stereo not given)	4	4	1	6.8*	3	-1
COc1cccc(-c2ccnc(-n3ncc(C(=O)NCc4ccccn4)c3C3CC3)n2)c1	14	14	0	0	x	x
Cc1ccccc1OC1=NS(=O)(=O)c2cc([N+](=O)[O-])ccc21	11	9	0	8.6*	0	-8
O=C(c1ccc(-c2cccc(Cl)c2Cl)o1)N1CCOCC1	10	-77	0	7.3*	0	-2
CC(=O)c1cccc(-c2cccc(C(N)=O)c2)c1	0	-6	0	5	x	x
COc1ccc(CCC(=O)N2CCC3(CC2)OCc2ccccc2O3)cc1	0	-5	0	4	x	x
O=C(Cn1ncc2c(Cl)cccc21)NCc1cccc(Br)c1	0	-9	0	6.5*	0	0
